Measured values taken from PubChem BioAssay AID1159580 (chemical genetic matrix, 2015).
Among all 5,500 compounds or so, about 2,000 (36%) were called active. About 18% were inconclusive and are not listed. No stated cut-off is given here; in the data, active means normalized growth mostly below about 0.91 (no sharp cut-off); inconclusive means no clear call, values can overlap the other calls; inactive means mostly above about 0.92. Some of the results follow.

Assay: chemical genetic growth profiling, strain panel (AID 1159580);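 further: tested at 20 µM; growth read once vehicle control cultures reached saturation at 30 °C; 1 = growth at the plate median or of vehicle wells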
Settings: growth OD

Measured: normalized growth

CCc1ccc(CCOc2ccc(CC3SC(=O)NC3=O)cc2)nc1 (configuration not stated)
inactive: S. cerevisiae deletion strains, locus YJR075W, strain HOC1, stronger effect = lower value 0.997 | S. cerevisiae deletion strains, locus YKL009W, strain mrt4, stronger effect = lower value 1.01 | S. cerevisiae deletion strains, locus YKL068W, stronger effect = lower value 0.991 | S. cerevisiae deletion strains, locus YKL085W, strain MDH1 (second series), stronger effect = lower value 0.991 | S. cerevisiae deletion strains, locus YKL085W, strain MDH1, stronger effect = lower value 0.991 | S. cerevisiae deletion strains, locus YKL160W, strain elf1, stronger effect = lower value 1.02 | S. cerevisiae deletion strains, locus YKL190W, strain CNB1, stronger effect = lower value 1.02 | S. cerevisiae deletion strains, locus YKR001C, strain vps1, stronger effect = lower value 0.977 | S. cerevisiae deletion strains, locus YKR026C, strain gcn3, stronger effect = lower value 1.01 | S. cerevisiae deletion strains, locus YKR091W, strain srl3, stronger effect = lower value 0.999 | S. cerevisiae deletion strains, locus YLL001W, strain dnm1, stronger effect = lower value 1 | S. cerevisiae deletion strains, locus YLL026W, stronger effect = lower value 1.02 | S. cerevisiae deletion strains, locus YLL041C, strain sdh2, stronger effect = lower value 1.01 | S. cerevisiae deletion strains, locus YLR027C, strain aat2, stronger effect = lower value 1.01 | S. cerevisiae deletion strains, locus YLR039C, strain RIC1, stronger effect = lower value 0.914 | S. cerevisiae deletion strains, locus YLR058C, strain SHM2, stronger effect = lower value 1.01 | S. cerevisiae deletion strains, locus YLR102C, strain apc9, stronger effect = lower value 0.988 | S. cerevisiae deletion strains, locus YLR113W, strain HOG1, stronger effect = lower value 1.01 | S. cerevisiae deletion strains, locus YLR221C, strain rsa3, stronger effect = lower value 1.01 | S. cerevisiae deletion strains, locus YLR258W, strain gsy2, stronger effect = lower value 1.02 | S. cerevisiae deletion strains, locus YLR262C, strain YPT6 (second series), stronger effect = lower value 0.99 | S. cerevisiae deletion strains, locus YLR262C, strain YPT6, stronger effect = lower value 0.88 | S. cerevisiae deletion strains, locus YLR268W, strain sec22, stronger effect = lower value 0.993 | S. cerevisiae deletion strains, locus YLR320W, strain mms22, stronger effect = lower value 1.01 | S. cerevisiae deletion strains, locus YLR330W, strain CHS5, stronger effect = lower value 1.01 | S. cerevisiae deletion strains, locus YLR342W, strain FKS1 (second series), stronger effect = lower value 0.985 | S. cerevisiae deletion strains, locus YLR342W, strain FKS1, stronger effect = lower value 1.02 | S. cerevisiae deletion strains, locus YLR357W, strain rsc2, stronger effect = lower value 1.03 | S. cerevisiae deletion strains, locus YLR370C, strain arc18, stronger effect = lower value 1.01 | S. cerevisiae deletion strains, locus YLR371W, strain rom2, stronger effect = lower value 0.989 | S. cerevisiae deletion strains, locus YLR384C, strain iki3, stronger effect = lower value 1.01 | S. cerevisiae deletion strains, locus YLR418C, strain cdc73, stronger effect = lower value 0.969 | S. cerevisiae deletion strains, locus YML016C, strain PPZ1, stronger effect = lower value 0.997 | S. cerevisiae deletion strains, locus YML032C, strain rad52, stronger effect = lower value 0.998 | S. cerevisiae deletion strains, locus YML120C, strain ndi1, stronger effect = lower value 1.02 | S. cerevisiae deletion strains, locus YML124C, strain tub3, stronger effect = lower value 0.992 | S. cerevisiae deletion strains, locus YMR058W, strain fet3, stronger effect = lower value 1.01 | S. cerevisiae deletion strains, locus YMR078C, strain ctf18, stronger effect = lower value 0.985 | S. cerevisiae deletion strains, locus YMR125W, strain sto1, stronger effect = lower value 1.02 | S. cerevisiae deletion strains, locus YMR129W, stronger effect = lower value 1 | S. cerevisiae deletion strains, locus YMR205C, strain PFK2, stronger effect = lower value 0.997 | S. cerevisiae deletion strains, locus YMR223W, strain ubp8, stronger effect = lower value 0.995 | S. cerevisiae deletion strains, locus YMR231W, strain pep5, stronger effect = lower value 0.995 | S. cerevisiae deletion strains, locus YMR263W, strain SAP30, stronger effect = lower value 1.04 | S. cerevisiae deletion strains, locus YMR307W, strain GAS1, stronger effect = lower value 0.938 | S. cerevisiae deletion strains, locus YNL067W, strain RPL9B, stronger effect = lower value 1.06 | S. cerevisiae deletion strains, locus YNL071W, strain lat1, stronger effect = lower value 1.01 | S. cerevisiae deletion strains, locus YNL128W, strain TEP1, stronger effect = lower value 1.04 | S. cerevisiae deletion strains, locus YNL153C, strain GIM3, stronger effect = lower value 1 | S. cerevisiae deletion strains, locus YNL183C, strain NPR1, stronger effect = lower value 0.963 | S. cerevisiae deletion strains, locus YNL209W, strain ssb2, stronger effect = lower value 0.997 | S. cerevisiae deletion strains, locus YNL233W, strain BNI4, stronger effect = lower value 1.01 | S. cerevisiae deletion strains, locus YNL248C, strain rpa49, stronger effect = lower value 1.02 | S. cerevisiae deletion strains, locus YNL250W, strain rad50, stronger effect = lower value 0.995 | S. cerevisiae deletion strains, locus YNL271C, strain bni1, stronger effect = lower value 1 | S. cerevisiae deletion strains, locus YNL298W, strain CLA4, stronger effect = lower value 0.997 | S. cerevisiae deletion strains, locus YNL307C, strain MCK1, stronger effect = lower value 0.994 | S. cerevisiae deletion strains, locus YNL322C, strain KRE1 (second series), stronger effect = lower value 1.02 | S. cerevisiae deletion strains, locus YNL322C, strain KRE1, stronger effect = lower value 0.994 | S. cerevisiae deletion strains, locus YNR049C, strain mso1, stronger effect = lower value 1.01 | S. cerevisiae deletion strains, locus YNR052C, strain pop2, stronger effect = lower value 1.01 | S. cerevisiae deletion strains, locus YOL006C, strain TOP1, stronger effect = lower value 1 | S. cerevisiae deletion strains, locus YOL012C, strain htz1 1.21 | S. cerevisiae deletion strains, locus YOL147C, strain pex11, stronger effect = lower value 0.996 | S. cerevisiae deletion strains, locus YOR001W, strain rrp6, stronger effect = lower value 1.01 | S. cerevisiae deletion strains, locus YOR061W, strain CKA2, stronger effect = lower value 0.999 | S. cerevisiae deletion strains, locus YOR069W, strain VPS5, stronger effect = lower value 1 | S. cerevisiae deletion strains, locus YOR070C, strain gyp1, stronger effect = lower value 1.01 | S. cerevisiae deletion strains, locus YOR080W, strain dia2, stronger effect = lower value 1.01 | S. cerevisiae deletion strains, locus YOR083W, strain WHI5, stronger effect = lower value 1 | S. cerevisiae deletion strains, locus YOR106W, strain vam3, stronger effect = lower value 1.02 | S. cerevisiae deletion strains, locus YOR136W, strain idh2, stronger effect = lower value 1 | S. cerevisiae deletion strains, locus YOR144C, strain elg1, stronger effect = lower value 0.993 | S. cerevisiae deletion strains, locus YOR184W, strain ser1, stronger effect = lower value 0.971 | S. cerevisiae deletion strains, locus YOR231W, strain MKK1, stronger effect = lower value 0.98 | S. cerevisiae deletion strains, locus YOR265W, strain rbl2, stronger effect = lower value 1.01 | S. cerevisiae deletion strains, locus YOR270C, strain vph1, stronger effect = lower value 1.04 | S. cerevisiae deletion strains, locus YOR290C, strain snf2, stronger effect = lower value 1 | S. cerevisiae deletion strains, locus YOR316C, strain cot1, stronger effect = lower value 0.997 | S. cerevisiae deletion strains, locus YPL051W, strain arl3, stronger effect = lower value 1.01 | S. cerevisiae deletion strains, locus YPL055C, strain LGE1, stronger effect = lower value 1.02 | S. cerevisiae deletion strains, locus YPL078C, strain atp4, stronger effect = lower value 1.01 | S. cerevisiae deletion strains, locus YPL106C, strain sse1, stronger effect = lower value 1.02 | S. cerevisiae deletion strains, locus YPL240C, strain hsp82, stronger effect = lower value 1.02 | S. cerevisiae deletion strains, locus YPL241C, strain CIN2, stronger effect = lower value 1 | S. cerevisiae deletion strains, locus YPL256C, strain CLN2, stronger effect = lower value 0.936 | S. cerevisiae deletion strains, locus YPR119W, strain clb2, stronger effect = lower value 0.989 | S. cerevisiae deletion strains, locus YPR141C, strain kar3, stronger effect = lower value 0.994 | S. cerevisiae deletion strains, locus YPR163C, strain tif3, stronger effect = lower value 0.999 | S. cerevisiae deletion strains, locus YPR167C, strain met16, stronger effect = lower value 0.996 | S. cerevisiae deletion strains, strain wtn01, stronger effect = lower value 0.99 | S. cerevisiae strains, strain wild type, stronger effect = lower value 1.01
